Experimental data from PubChem BioAssay (NCI).
Compounds without any hit were thinned out: in the full panel of roughly 79,000, 15% have a hit. The source made the active and inactive calls. No stated cut-off is given here; in the data, active means growth inhibition above about 70%; inactive means the rest.

Columns and labels:
[1] = NCI Yeast Anticancer Drug Screen. Data for the rad50 strain (AID 155);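 further: 0% = growth of vehicle-only cultures of the same strain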; conditions: S. cerevisiae rad50 strain growth inhibition; at 50.0 µM; hits give high values
Summary of the method: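 A DNA repair-deficient yeast mutant serves as the test organism; compound-induced growth inhibition is calculated against vehicle-treated cells.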

[2] = NCI Yeast Anticancer Drug Screen. Data for the mec2-1 strain (AID 157); conditions: S. cerevisiae mec2-1 strain, at 50.0 µM, hits give high values
Summary of the method: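 Using mec2-1 yeast: add compound, measure growth, express inhibition versus vehicle-treated cultures.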

[3] = NCI Yeast Anticancer Drug Screen. Data for the sgs1 mgt1 strain (AID 161);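 further: 0% = growth of cultures given vehicle only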; conditions: S. cerevisiae sgs1 mgt1 strain, at 50.0 µM, hits give high values
Summary of the method: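 Percent growth inhibition was derived by comparing compound-exposed mutant yeast with vehicle-exposed cultures. The strain carries alterations in DNA damage repair.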

[4] = NCI Yeast Anticancer Drug Screen. Data for the cln2 rad14 strain (AID 165);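 further: 0% = growth equal to vehicle treated cultures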; conditions: S. cerevisiae cln2 rad14 strain, at 50.0 µM, hits give high values
Summary of the method: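 Yeast strain cln2 rad14, bearing defects in cell cycle control and DNA repair, serves as the test system; values reflect growth inhibition compared with vehicle.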

[5] = NCI Yeast Anticancer Drug Screen. Data for the bub3 strain (AID 167); conditions: S. cerevisiae bub3 mutant strain, at 50.0 µM, hits give high values
Summary of the method: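 Inhibition values come from growth of compound-treated mutant yeast normalised to vehicle-treated controls.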

[6] = NCI Yeast Anticancer Drug Screen. Data for the mlh1 rad18 strain (AID 175); conditions: S. cerevisiae mlh1 rad18 strain growth inhibition; at 50.0 µM; hits give high values
Summary of the method: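 Steps: expose repair-defective yeast to compound; measure growth; express inhibition against vehicle-treated controls.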

Measured: growth inhibition

O=C1NOCC1NCc1c(O)ccc2ccccc12 (stereo not given)
inactive: [1] 19.9% | [2] 13.2% | [3] 33.7% | [4] 26.6% | [5] 17.9% | [6] 23.2%

Cc1ccc(C)c(NS(=O)(=O)c2ccc(Cl)c([N+](=O)[O-])c2)c1
active: [1] 97.1% | [2] 98.2% | [3] 97.8% | [4] 96.8% | [5] 97.9% | [6] 98%

CC(=O)c1ccc2c(ccc3ccccc32)c1O
inactive: [1] -16.5% | [2] -11.6% | [3] -3.65% | [4] -8.8% | [5] -2.45% | [6] 0.7%

Nc1nc(N)c2nc(CNc3ccc(C(=O)NC(CCCNC(=O)c4ccccc4C(=O)O)C(=O)O)cc3)cnc2n1 (stereo not given)
inactive: [1] -14.1% | [2] 30.4% | [3] 7.6% | [4] -28.3% | [5] -37.9% | [6] -9.95%

CCCC1OC(c2ccccc2)OCC1CC (stereo not given)
inactive: [1] 6.45% | [2] 20.2% | [3] -12.7% | [4] -36.9% | [5] 15.8% | [6] 9.05%

COc1cc(C(CC(=O)O)CC(=O)O)cc(OC)c1OC
inactive: [1] -2.45% | [2] -8.8% | [3] 25.4% | [4] 7.05% | [5] 15.6% | [6] 12.6%

COC(=O)c1ccc(C(=O)OC)nc1
inactive: [1] -7.45% | [2] -2.1% | [3] -0.2% | [4] -36.6% | [5] -25.6% | [6] -3.55%

Cc1nc2ccccc2nc1CCC(=O)O
inactive: [1] -22.9% | [2] 4.25% | [3] -17.4% | [4] -23.6% | [5] -11.2% | [6] -6.65%

N#CC1(N(O)C(=O)Nc2ccccc2)CCCCC1
inactive: [1] 5.55% | [2] -10.3% | [3] -0.4% | [4] -7.05% | [5] 5.8% | [6] -13.1%

CCOC(=O)c1cn(C)c2c1C(=O)C(C(=O)OCC)CCN2C(=O)OCC (stereo not given)
inactive: [1] -1.5% | [2] 9.15% | [3] -11.8% | [4] 8.95% | [5] 1% | [6] -19.6%

COc1ccc(C2C(N)=NCC2c2ccccn2)cc1 (stereo not given)
inactive: [1] -21.9% | [2] -17.6% | [3] -12.4% | [4] 16.1% | [5] -9.55% | [6] -12.3%

NC(=O)COc1ccc(Br)cc1Br
inactive: [1] -0.1% | [2] -3.15% | [3] -12.7% | [4] 13.6% | [5] -6.3% | [6] 11.8%

CC(N)C(C)Cc1ccccc1 (stereo not given)
inactive: [1] -20.2% | [2] -21.4% | [3] -19.7% | [4] 65.7% | [5] -31.9% | [6] -14.6%

CSC(SC)=C(C(=O)c1ccc(Cl)cc1)n1c(=O)sc2cc(Br)ccc21
inactive: [1] -19% | [2] 2.45% | [3] 6.25% | [4] 0.25% | [5] 12.8% | [6] -20.4%

COC(=O)c1cc(NC(=O)Nc2ccc(Cl)cc2[N+](=O)[O-])cc(C(=O)OC)c1
inactive: [1] -21.4% | [2] -13.3% | [3] -14.1% | [4] -68.2% | [5] -2.35% | [6] -11.1%

c1ccc(CCc2nccc3ccccc23)cc1
inactive: [1] 8.55% | [2] -0.55% | [3] -5.6% | [4] -0.9% | [5] 13.9% | [6] 1.1%

NNc1nc(N2CCOCC2)c2[nH]cnc2n1
inactive: [1] -1.3% | [2] -5.45% | [3] 14.2% | [4] 4.5% | [5] -9.9% | [6] 4.75%

Cc1cccc(N=Nc2c(-c3ccccc3)nn(C(N)=S)c2C)c1C
inactive: [1] -19.8% | [2] -30.4% | [3] -18.4% | [4] -221% | [5] -9.95% | [6] -7.75%

Nc1nc2c(-c3ccc([N+](=O)[O-])cc3)nnn2c2cccc(Cl)c12
inactive: [1] -9.7% | [2] -15.8% | [3] -18.4% | [4] 4.85% | [5] -32.5% | [6] -14.7%

C/C(CC(=O)Nc1ccc(C)c(C)c1)=N\NC(N)=S
inactive: [1] -13.8% | [2] -6.1% | [3] 1.45% | [4] 18.2% | [5] 0.05% | [6] -2.4%

COC(=O)c1ccccc1NC(=O)Nc1ccc(SC)cc1
inactive: [1] -2% | [2] 24.4% | [3] 19.6% | [4] -8.65% | [5] 31.2% | [6] 14.3%

CCc1c(C)c2n(c1C)C(=O)C=C2N(CC)CC
inactive: [1] -11.2% | [2] -18.1% | [3] -38.1% | [4] -6.45% | [5] -2% | [6] -20.6%

COC(=O)c1ccc(C(=O)OC)c(NC(=O)CC(=O)c2ccc([N+](=O)[O-])cc2)c1
inactive: [1] 46.2% | [2] 18.9% | [3] 51.4% | [4] 9.55% | [5] -0.5% | [6] 34.8%

Cc1cccc(C)c1C
inactive: [1] 4.8% | [2] -5% | [3] 9.85% | [4] -3.05% | [5] -0.65% | [6] -15.1%

CC(=O)OC1[C@@H](OC(C)=O)[C@H](OC(C)=O)C2(CO2)[C@H](OC(C)=O)[C@H]1OC(C)=O (stereo not given in full)
inactive: [1] -7.05% | [2] -4.45% | [3] -6.4% | [4] -29.6% | [5] -0.15% | [6] 12.8%

CN(C)Cc1c(C(O)(c2ccccc2)c2ccccc2)cc2ccccc2c1Cl
inactive: [1] -12.8% | [2] -15.3% | [3] -25.6% | [4] -3% | [5] 1.05% | [6] -10.4%

CC(C)OC(=O)Oc1ccc(Cl)cc1
inactive: [1] 6.05% | [2] -13.1% | [3] 7.4% | [4] -46.1% | [5] -11.8% | [6] 9.8%

CCC1Cc2ccccc2OC1=O (stereo not given)
inactive: [1] 10.9% | [2] -3.6% | [3] -1.95% | [4] -7.7% | [5] 7.9% | [6] 1.55%

CC1(C)CC(Nc2ccc(Nc3ccccc3)cc2)CC(C)(C)N1
inactive: [1] -4.35% | [2] -6.3% | [3] -11.3% | [4] -9.8% | [5] -2.1% | [6] -19.8%

COC1OC(CO)C(O)C(NC(=O)OCc2ccccc2)C1O (stereo not given)
inactive: [1] 2.6% | [2] -1.7% | [3] 3.05% | [4] -46.1% | [5] 1.1% | [6] -13.4%

C[n+]1cccc(/C=C/c2ccc3cccc(O)c3n2)c1
inactive: [1] 4% | [2] -3.75% | [3] -12.7% | [4] -2.65% | [5] -42.4% | [6] 8.35%

O=C(Cl)c1ccc(Cc2ccc([N+](=O)[O-])cc2)cc1
inactive: [1] 14.8% | [2] 8.4% | [3] 11.4% | [4] -21.9% | [5] -17.1% | [6] 12.4%

CCOC(=O)c1c(C(F)(F)F)oc2c1ccc1nc3nonc3nc12
inactive: [1] 43.6% | [2] 21.6% | [3] 23.1% | [4] 27.5% | [5] 20.9% | [6] 35%

c1ccc2c(c1)CCCN2c1nc(N2CCCCC2)nc(N2CCOCC2)n1
inactive: [1] 12.9% | [2] -17.9% | [3] 22.6% | [4] 22.1% | [5] 11.6% | [6] 20.1%

O=C(Nc1ccccc1)Oc1ccc(Cl)cc1Cc1ccccc1
active: [1] 99.7% | [2] 99.8% | [3] 99.8% | [4] 99.8% | [5] 99.8% | [6] 99.8%

CC(C)(C#N)OC(=O)c1cccc(C(=O)OC(C)(C)C#N)c1Sc1ccccc1
inactive: [1] 41.8% | [2] -2.6% | [3] -7.25% | [4] 7.55% | [5] -2% | [6] -1.55%

CN(C)CCNC(=O)c1cccc2c(Nc3ccc(S(=O)(=O)N=C(N)N)cc3)c3ccccc3nc12
inactive: [1] -24.4% | [2] -0.3% | [3] -37% | [4] 8.35% | [5] -34.9% | [6] 53.9%

Nc1ccc(OCC(O)CN2CCN(c3ccccc3)CC2)cc1 (stereo not given)
inactive: [1] 7.45% | [2] 4.15% | [3] 6.65% | [4] -3.85% | [5] 10.6% | [6] 4.1%

O=C1c2c(nc3ccccc3c2-c2ccccc2)CN1Nc1ccccc1
inactive: [1] -12% | [2] -24.9% | [3] -9.45% | [4] 5.65% | [5] -37.7% | [6] -19.4%

CCOc1ccc(C=O)cc1OCC
inactive: [1] 0.15% | [2] -25.4% | [3] -9.3% | [4] -15.8% | [5] -2.7% | [6] -10.3%
